Source: PubChem BioAssay AID2731 (National Center for Advancing Translational Sciences (NCATS), 2010)
This is one part of the list. Results filed as inconclusive are left out. Active and inactive are the calls of the source. Calls come from the whole dose curve; as a rule, active = well fitted curve in the direction sought with a large enough effect; inconclusive = small, poorly fitted or top-dose-only effect, or effect the other way, or another doubt; inactive = no such curve, though single readings can be large or run the other way.

assay: High Content Assay for Compounds that inhibit the Assembly of the Perinucleolar Compartment: PC3M Caspase 3/7 Activation; details: PC3M-GFP caspase 3/7 activation, luminescence, 24 h; series mostly up to 46.1 µM; activity change, positive = activation: at the top concentration
Source text: High Content Assay for Compounds that inhibit the Assembly of the Perinucleolar Compartment NIH Chemical Genomics Center [NCGC] NIH Molecular Libraries Probe Centers Network [MLPCN] MLPCN Grant: MH082371-01A2 Assay Submitter (PI): Sui Huang, Northwestern University, Feinberg School of Medicine, Cell and Molecular Biology, Chicago, Illinois. The perinucleolar compartment (PNC) is a non-membrane-bound nuclear subdomain that is associated with but structurally distinct from the nucleolus. The PNC is a heritable trait, in which the number of PNCs per cell in daughter cells often mimics that of their mother cells. The PNC is heterogeneous in shape, is stable through interphase, disassembles during mitosis, and reassembles in early G1. The PNC is concentrated with newly synthesized RNA polymerase III (pol III) RNAs (MRP RNA, RNAse P H1 RNA, hY RNAs[hY1, 2, 5], Alu RNA, and SRP [7SL] RNA) and RNA binding proteins (nucleolin, PTB, CUG-BP, KSRP, Raver1, Raver2, and Rod). […] Extensive in vitro studies have shown that the PNC is unique to tumor cells and preferentially forms in tumor cells derived from solid tissues. Examination of cancer cell lines from various origins and malignant capacities has shown that PNC prevalence correlates with the malignancy of tumors and has the potential to be developed as a pan-cancer prognostic marker. […] Although the PNC is associated with a DNA locus and a handful of components have been identified, much remains to be investigated regarding the structure and function of the PNC and its mechanistic link to cancer. We have previously shown that PNC prevalence reduction is a valid strategy to identify compounds that can be used to study the structure and function of the PNC. It is necessary, however, to create a screening platform that is able to test a large number of compounds in an automated fashion. Here we report the development and robustness of an automated whole-cell phenotypic image-based screening assay that is capable of identifying such compounds. We conducted a followup assay to measure the effects of the lead candidates on Caspase 3/7 activation using a luminescent Caspase kit (Caspase 3/7 Glo). The highly metastatic PC3M-GFP reporter cell line was used in this study.
Caspase 3/7 Assay 1. Cells at a density of 75-90% confluency in T175 flasks were harvested using 7 ml TrypLE Express cell dissociation reagent. After dissociation (5 minutes room temperature incubation) 10 ml of complete media was added to the TrypLE/cell suspension. The liquid was transferred to a 50 ml Conical tube and cells were pelleted at 1000 RPM for 5 min. Supernatant was removed and cells were resuspended to a final density of 150-200 cells/ul in complete media. 2. Cells were plated in 5 ul volume (2000 cells/well) into 1536 well White solid bottom plates and allowed to recover and adhere at 37 C in a humidified 5% CO2 incubator for 4 hours. 3. After 4 hour incubation, compound libraries (23 nl of […] in columns 5-48) were transferred to the plates in duplicate using a 1536 well pintool. Camptothecin positive control (59 uM final) was added to column 2 and 1:3 dilutions of camptothecin was added to column 3. DMSO negative controls were present in columns 1 and 4. 4. After a 24 hour incubation in the 37 C incubator, all wells were treated with 3 ul of Caspase Glo 3/7 reagent using a multidrop combi dispenser (ThermoFisher). Bubbles that formed during dispensing were removed by spinning the plates for 1 minutre at 1500 RPM on a table top centrifuge. Plates were incubated at room temperature for 5 minutes. 5. Luminescencent signal was detected on a Viewlux CCD based imager (PerkinElmer) with a clear filter and a 30 second integration time. The The PC3M cell line stably expressing the PTB-GFP was provided by Sui Huang of Northwestern University. The media and cell culture reagents were purchased from Invitrogen (Carlsbad, CA). […]

Activity change, positive = activation, inactive:
N=c1c2c(-c3ccccc3)c(-c3ccccc3)n(Cc3ccccc3)c2ncn1CCCO -2.13%, CC1(c2cccc([N+](=O)[O-])c2)CC(C)(C)N(C(=O)c2ccccc2)c2ccccc21 (stereo unspecified) -7.33%, COC(=O)c1ccc(CSc2ccccc2C)o1 -6.23%, Cn1c2ccccc2c(=O)c2c(=O)n(Cc3ccco3)c(COc3ccccc3)nc21 17.1%, CCOC(=O)c1c(-c2cccc(C)c2)csc1NC(=O)c1c(-c2ccccc2)noc1C -4.95%, COC(=O)C1=C(C)N(c2ccc(Br)cc2)C(=O)/C1=C\c1ccco1 -5.24%
